The source of these data is PubChem BioAssay (Tox21).

Records with an inconclusive call do not appear. The source made the active and inactive calls. Unless noted, calls come from the whole dose curve; as a rule, active = well fitted curve in the direction sought with a large enough effect in the repeat runs; inconclusive = weak or mixed curves; inactive = no such curve, though single readings can be large; an effect the other way counts as inactive or inconclusive. Positions of bridges follow the written chain, without caps; N, C: chain ends. Non-standard residues stand in square brackets, D forms with d. Residues, ends and D or L forms follow the SMILES beside them. *: point of attachment. X2 = CC[C@H](C)CCCCC(=O)*; Dab = NCC[C@H](N)C(=O)O

A short description of experiment [1]: qHTS assay to identify small molecule antagonists of the thyroid receptor (TR) signaling pathway - cell viability counter screen (AID 743064). Note: nearly all actives have a fitted effect of over 50% in size. Put shortly: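 GH3.TRE-Luc cells, 4 h pre-plating; cpd + T3 1 nM final; 37 °C 23.5 h; CellTiter-Fluor 30 min; fluorescence read.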
For orientation: In qHTS, concentration-response curves come from the screen itself.

Experiment [2] in a line: qHTS assay to identify small molecule antagonists of the thyroid receptor (TR) signaling pathway (AID 743065). Note: nearly all actives have a fitted effect of over 55% in size. The essentials:
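Antagonism measured as loss of luciferase signal in GH3 cells stably carrying a TRE-luciferase reporter, co-treated with compound and T3 (1 nM final) for 23.5 h at 37 C. Viability was read in the same well by CellTiter-Fluor.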

For experiment [3], the system named is thyroid hormone receptor (rat, GH3 cells). In words: qHTS assay to identify small molecule agonists of the thyroid receptor (TR) signaling pathway (AID 743066; calls by dose curve).
The target of experiment [4] is Estrogen receptor (Homo sapiens) (UniProt P03372). In words: qHTS assay to identify small molecule antagonists of the estrogen receptor alpha (ER-alpha) signaling pathway (AID 743069; active = well fitted curve in the direction sought with a large enough effect in the signal ratio in the repeat runs, not every such curve was filed as active; the % refers to the signal ratio). Put shortly: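 Fluorescence intensity from a beta-lactamase FRET substrate served as the read-out. Cells: HEK293 with stably integrated ER-alpha-UAS-bla reporter. Agonist 17beta-estradiol was co-added with compounds; incubation 18 hr at 37C, substrate 2 hr at room temperature.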

Experiment [5] is described as follows: qHTS assay to identify small molecule antagonists of the estrogen receptor alpha (ER-alpha) signaling pathway - cell viability counter screen (AID 743074; calls by dose curve; note: nearly all actives have a fitted effect of over 45% in size).
Experiment [6] has as its target Estrogen receptor (Homo sapiens) (UniProt P03372). Nature of the experiment: qHTS assay to identify small molecule agonists of the estrogen receptor alpha (ER-alpha) signaling pathway (AID 743075; calls by dose curve).
Experiment [7] has the same target. Nature of the experiment: qHTS assay to identify small molecule agonists of the estrogen receptor alpha (ER-alpha) signaling pathway using the BG1 cell line (AID 743079). Note: nearly all actives have a fitted effect of over 20% in size. Note: potency is the fitted concentration of half-maximal effect. The settings on record: BG1Luc4E2 cells, ERE-luciferase agonist, 22 h; activation: at 70.3 µM (top of the series).
Experiment [8] is described as follows: qHTS assay to identify small molecule antagonists of the estrogen receptor alpha (ER-alpha) signaling pathway using the BG1 cell line (AID 743080; calls by dose curve;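 note: BG1 cells stimulated with 17beta-estradiol alongside compound; nearly all actives have a fitted effect of over 25% in size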). The essentials:
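Quantitative HTS on the Tox21 10K library: BG1 cells with endogenous ER-alpha and ERE-luciferase reporter, 17beta-estradiol stimulation, 21.5 h compound exposure, luminescence endpoint with parallel fluorescence cytotoxicity counter-read.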

Experiment [9] in a line: qHTS assay to identify small molecule antagonists of the estrogen receptor alpha (ER-alpha) signaling pathway using the BG1 cell line - cell viability counter screen (AID 743081).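 Note: compound given together with 17beta-estradiol as the ER stimulus; nearly all actives have a fitted effect of over 45% in size.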
The target of another experiment is Aromatase (Homo sapiens) (UniProt P11511). Nature of the experiment: qHTS assay to identify aromatase inhibitors (AID 743083). Note: nearly all actives have a fitted effect of over 55% in size.
Chain of Aromatase (Homo sapiens) (P11511 whole entry, looked up): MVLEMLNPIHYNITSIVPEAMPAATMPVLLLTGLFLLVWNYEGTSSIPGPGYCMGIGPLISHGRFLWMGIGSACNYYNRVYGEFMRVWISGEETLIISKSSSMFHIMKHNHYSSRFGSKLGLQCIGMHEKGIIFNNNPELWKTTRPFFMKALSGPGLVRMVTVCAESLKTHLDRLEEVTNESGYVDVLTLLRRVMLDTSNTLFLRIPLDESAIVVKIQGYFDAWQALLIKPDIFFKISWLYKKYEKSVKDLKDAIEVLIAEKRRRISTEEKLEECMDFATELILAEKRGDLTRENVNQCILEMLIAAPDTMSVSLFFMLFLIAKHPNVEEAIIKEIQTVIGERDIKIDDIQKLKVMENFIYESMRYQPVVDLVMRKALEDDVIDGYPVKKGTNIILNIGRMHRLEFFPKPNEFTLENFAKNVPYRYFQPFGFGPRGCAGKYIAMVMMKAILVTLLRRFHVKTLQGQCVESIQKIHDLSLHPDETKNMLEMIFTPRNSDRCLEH

Chain of Estrogen receptor (Homo sapiens) (P03372 whole entry, looked up): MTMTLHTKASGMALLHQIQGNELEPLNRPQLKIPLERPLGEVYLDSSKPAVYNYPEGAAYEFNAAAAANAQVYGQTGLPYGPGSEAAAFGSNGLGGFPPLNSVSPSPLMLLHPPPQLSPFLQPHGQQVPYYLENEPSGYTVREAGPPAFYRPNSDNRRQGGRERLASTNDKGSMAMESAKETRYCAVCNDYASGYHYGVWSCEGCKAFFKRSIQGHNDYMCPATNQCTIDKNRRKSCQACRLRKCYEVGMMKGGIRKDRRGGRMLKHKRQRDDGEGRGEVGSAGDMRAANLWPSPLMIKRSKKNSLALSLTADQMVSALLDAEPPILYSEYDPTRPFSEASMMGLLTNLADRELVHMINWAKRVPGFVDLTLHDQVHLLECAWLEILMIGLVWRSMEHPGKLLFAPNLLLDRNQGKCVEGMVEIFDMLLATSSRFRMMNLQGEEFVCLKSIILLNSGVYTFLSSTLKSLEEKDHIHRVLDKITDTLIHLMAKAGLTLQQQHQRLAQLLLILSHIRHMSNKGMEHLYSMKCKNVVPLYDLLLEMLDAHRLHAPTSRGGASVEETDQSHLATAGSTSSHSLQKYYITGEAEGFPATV

On to `NS(=O)(=O)c1cc2c(cc1Cl)NC(Cc1ccccc1)NS2(=O)=O` (stereo unspecified), for which the Potency result in experiment [1], in [2], in [3], in experiment [4], in [5] and in experiment [6] was “inactive” each time. Also, the Potency result (in experiment [7]; in experiment [8]; in experiment [9]; with Aromatase (Homo sapiens)) was “inactive” each time.
As for `CC[C@H]1OC(=O)[C@H](C)[C@@H](O[C@H]2C[C@@](C)(OC)[C@@H](O)[C@H](C)O2)[C@H](C)[C@@H](O[C@@H]2O[C@H](C)C[C@H](N(C)C)[C@H]2O)[C@](C)(O)C[C@@H](C)[C@@H]2N[C@@H](COCCOC)O[C@@H]([C@H]2C)[C@]1(C)O`, the Potency result in experiment [1], in experiment [2], in experiment [3], in experiment [4], in [5] and in [6] was “inactive” in each case. For the same compound, the Potency entry (in experiment [7]; in experiment [8]; in experiment [9]; in the experiment with Aromatase (Homo sapiens)) was “inactive” each time.
For the compound `O=C1c2ccccc2C(=O)C1c1ccc(Cl)cc1`, the Potency result in [1], in [2], in experiment [3], in experiment [4], in experiment [5] and in experiment [6] was “inactive” each time. Further, the Potency entry (in [7]; in experiment [8]; with Aromatase (Homo sapiens)) was “inactive” each time.
For `COc1cc(C[C@@H]2NCCc3cc(O)c(O)cc32)cc(OC)c1OC`, the Potency result in experiment [1], in experiment [2], in experiment [3], in experiment [4], in experiment [5] and in experiment [6] was “inactive” throughout. The Potency result (in experiment [7]; in [8]; with Aromatase (Homo sapiens)) was “inactive” throughout.
On to `CN(C)C=Nc1c(I)cc(I)c(CCC(=O)O)c1I`, for which the Potency result in [1], in experiment [2], in experiment [3], in [4], in experiment [5] and in experiment [6] was “inactive” each time. Besides, the Potency entry (in experiment [7]; in experiment [8]; in experiment [9]; with Aromatase (Homo sapiens)) was “inactive” throughout.
As to `COC(=O)[C@@H](N)CS`, the Potency result in experiment [1], in experiment [2], in [3], in experiment [4], in [5] and in experiment [6] was “inactive” each time. Further, the Potency entry (in experiment [8]; in experiment [9]; with Aromatase (Homo sapiens)) was “inactive” throughout. For the same compound, the Potency in experiment [7] is 26.6 µM (active).
Take `O=S(O)CNc1ccc(S(=O)(=O)c2ccc(NCS(=O)O)cc2)cc1`: the Potency entry in [1], in [2], in [3], in [4], in experiment [5] and in experiment [6] was “inactive” throughout. In addition, the Potency result (in [7]; in experiment [8]; in experiment [9]; with Aromatase (Homo sapiens)) was “inactive” each time.
Turning to `OC[C@H]1O[C@@H](O[C@H]2[C@H](O)[C@@H](O)[C@H](O)O[C@@H]2CO)[C@H](O)[C@@H](O)[C@@H]1O`, the Potency result in experiment [1], in experiment [2], in experiment [3], in experiment [4], in experiment [5] and in experiment [6] was “inactive” each time. Also, the Potency result (in [7]; in experiment [8]; in [9]; in the experiment with Aromatase (Homo sapiens)) was “inactive” each time.
For the compound `CCC(C)(C)OC(=O)N[C@@H](Cc1c[nH]c2ccccc12)C(=O)N[C@@H](CCSC)C(=O)N[C@@H](CC(=O)O)C(=O)N[C@@H](Cc1ccccc1)C(N)=O`, the Potency entry in [1], in experiment [2], in [3], in [4], in experiment [5] and in [6] was “inactive” in each case. The Potency result (in [7]; in [8]; with Aromatase (Homo sapiens)) was “inactive” each time.
On to `CC(C)[C@@H](N)C(=O)O`, for which the Potency result in [1], in experiment [2], in experiment [3], in [4], in experiment [5] and in experiment [6] was “inactive” throughout. For the same compound, the Potency result (in [7]; in experiment [8]; in experiment [9]; with Aromatase (Homo sapiens)) was “inactive” throughout.
As for `C[C@@H]1C/C=C/C=C/C=C/C=C/[C@H](O[C@@H]2O[C@H](C)[C@@H](O)[C@H](N)[C@@H]2O)C[C@@H]2O[C@](O)(C[C@@H](O)C[C@H]3O[C@@H]3/C=C/C(=O)O1)C[C@H](O)[C@H]2C(=O)O`, the Potency entry in experiment [1], in [2], in [3], in experiment [4], in experiment [5] and in experiment [6] was “inactive” in each case. In addition, the Potency result (in [7]; in [8]; in [9]; in the experiment with Aromatase (Homo sapiens)) was “inactive” in each case.
For `CC[C@H](C)CCCCC(=O)N[C@@H](CCN)C(=O)N[C@H](C(=O)N[C@@H](CCN)C(=O)N[C@H]1CCNC(=O)[C@H]([C@@H](C)O)NC(=O)[C@H](CCN)NC(=O)[C@H](CCN)NC(=O)[C@H](CC(C)C)NC(=O)[C@@H](CC(C)C)NC(=O)[C@H](CCN)NC1=O)[C@@H](C)O` (X2-[Dab]T[Dab][Dab][Dab][dL]L[Dab][Dab]T; lactam 4-C), the Potency result in [1], in [2], in experiment [3], in experiment [4], in [5] and in [6] was “inactive” each time. The Potency entry (in experiment [7]; in experiment [8]; in experiment [9]; in the experiment with Aromatase (Homo sapiens)) was “inactive” each time.
With `CCOC(=O)[C@@H](N)CS`, the Potency entry in [1], in [2], in experiment [3], in [4], in experiment [5] and in [6] was “inactive” throughout. Besides, the Potency entry (in [8]; in experiment [9]; in the experiment with Aromatase (Homo sapiens)) was “inactive” in each case. Further, in experiment [7], the Potency was 29.8 µM (active).
For `O=P(O)(O)OC(Cn1cncn1)(Cn1cncn1)c1ccc(F)cc1F`, the Potency result in experiment [1], in [2], in experiment [3], in experiment [4], in experiment [5] and in experiment [6] was “inactive” each time. In addition, the Potency entry (in [7]; in [8]; with Aromatase (Homo sapiens)) was “inactive” each time.
`CO/N=C(\C(=O)N[C@@H]1C(=O)N2C(C(=O)O)=C(CSC(=O)c3ccco3)CS[C@H]12)c1csc(N)n1`: the Potency entry in experiment [1], in experiment [2], in experiment [3], in experiment [4], in experiment [5] and in [6] was “inactive” throughout. Moreover, the Potency entry (in experiment [7]; in experiment [8]; in experiment [9]; with Aromatase (Homo sapiens)) was “inactive” each time.
In the case of `CCOC(=O)[C@H](CS)NCCN[C@@H](CS)C(=O)OCC`, the Potency result in [1], in [2], in [3], in experiment [4], in experiment [5] and in experiment [6] was “inactive” throughout. Also, the Potency entry (in experiment [7]; in experiment [8]; in [9]; with Aromatase (Homo sapiens)) was “inactive” throughout.
For the compound `NC(=O)OCC(O)COc1ccc(Cl)cc1` (stereo unspecified), the Potency entry in experiment [1], in experiment [2], in [3], in [4], in experiment [5] and in [6] was “inactive” throughout. In addition, the Potency result (in experiment [7]; in experiment [8]; in experiment [9]; with Aromatase (Homo sapiens)) was “inactive” each time.
With `CCCCC(O)c1ccccc1` (stereo unspecified), the Potency result in [1], in [2], in experiment [3], in [4], in experiment [5] and in experiment [6] was “inactive” throughout. The Potency result (in experiment [8]; in experiment [9]; with Aromatase (Homo sapiens)) was “inactive” each time. In experiment [7], the Potency was 21.1 µM (active).
As for `O=C(O)c1ccc(OCCn2ccnc2)cc1`, the Potency result in [1], in [2], in experiment [3], in experiment [4], in experiment [5] and in experiment [6] was “inactive” throughout. Also, the Potency entry (in experiment [7]; in experiment [8]; in experiment [9]; with Aromatase (Homo sapiens)) was “inactive” in each case.
For the compound `C[N@+]12CCCC[C@@H]1CCC(=C(c1cccs1)c1cccs1)C2`, the Potency entry in experiment [1], in experiment [2], in experiment [3], in [4], in [5] and in experiment [6] was “inactive” in each case. For the same compound, the Potency result (in experiment [7]; in experiment [8]; in [9]; with Aromatase (Homo sapiens)) was “inactive” in each case.
